In publication PMC4552634, “A New Set of Chemical Starting Points with Plasmodium falciparum Transmission-Blocking Potential for Antimalarial Drug Discovery” (PLoS ONE, 2015):
The campaign covered roughly 13,000 compounds. About 3,200 (25%) showed an effect of 50% or more. Some of the results follow.

Each molecule was assayed on P. falciparum stage V gametocytes. Conditions: 48 h, 5 µM; inhibitor.
Set-up: BacTiter-Glo ATP luminescence viability of purified stage V gametocytes in 384-well plates, per cent inhibition versus DMSO

Compared with `COc1ccc2ncc(F)c([C@@H](O)CN3CCC(NCc4cc(C#N)c5c(c4)CCO5)CC3)c2n1` [TCMDC-136078], `COc1ccc2ncc(F)c([C@@H](O)CN3CCC(NCc4ccc5c(c4)NCCS5)CC3)c2n1` [TCMDC-135765] is lower in “% Inhibition” value: 86.13% for the first, 82.34% for the second.

Compared with `COc1ccc2nccc([C@H](O)CN3CCC(NCc4cc(C)c5c(c4)OCCO5)CC3)c2n1` [TCMDC-136075], `COc1ccc2ncc(F)c([C@H](O)CN3CCC(NCc4ccc5c(c4)OCCO5)CC3)c2c1` [TCMDC-135828] is lower in “% Inhibition” value: 22.49% for the first, -2.76% for the second.

Going from `COc1ccc2ncc(F)c([C@H](O)CN3CCC(NCc4ccc5c(c4)NC(=O)CO5)CC3)c2c1` [TCMDC-135829] to `COc1ccc2ncc(F)c(CCN3CCC(NCc4ccc5c(c4)CCO5)CC3)c2n1` [TCMDC-135491], the “% Inhibition” value rises from -7.754% to 11.83%.

Going from `COc1nc2c(CCN3CC[C@H](NCc4cc(C#N)c5c(c4)CCO5)[C@H](O)C3)ccnc2cc1F` [TCMDC-135969] to `COc1nc2c(CCN3CC[C@@H](NCc4cc(C#N)c5c(c4)CCO5)[C@@H](O)C3)ccnc2cc1F` [TCMDC-135964], the “% Inhibition” value rises from -20.52% to 90.2%.

Compared with `COc1nc2c(CCN3CC[C@H](NCc4cc(C#N)c5c(c4)OCCO5)[C@H](O)C3)ccnc2cc1F` [TCMDC-135968], `COc1ccc(NC(=O)NC2CCN(c3ccnc4cc(Cl)ccc34)CC2)cc1` [TCMDC-133573] is lower in “% Inhibition” value: 5.29% for the first, -92.42% for the second.

Compared with `O=C(Nc1ccc(-c2cccc(-c3nc4ccccc4[nH]3)c2)cc1)NC1CC1c1ccccc1` (stereo not shown) [TCMDC-133257], `CS(=O)(=O)c1ccccc1CNC(=O)c1cccc(-c2ccc(-c3nc4cc(C(F)(F)F)ccc4[nH]3)cc2)c1` [TCMDC-132506] is lower in “% Inhibition” value: -13.71% for the first, -36.65% for the second.

Compared with `O=C(CC1CCCC1)N(CC1CCN(Cc2ccc(C(F)(F)F)cc2)CC1)c1ccc(N2CCOCC2)c(F)c1` [TCMDC-135855], `CCCC(C)NC(=O)[C@H](CC1CCCCC1)NC(=O)c1ccc(O)c(-c2cccc(C(F)(F)F)c2)c1` (stereo partly shown) [TCMDC-140808] is higher in “% Inhibition” value: 9.841% for the first, 13.25% for the second.

Compared with `CCN(CCCN1CCCCC1)c1nccc(Nc2ccc(Cl)cc2)n1` [TCMDC-137046], `N#Cc1ccc(NC(=O)NC2CCN(CCCCCNC(=O)/C=C/c3ccc(Cl)c(Cl)c3)CC2)cc1` [TCMDC-135705] is lower in “% Inhibition” value: 6.161% for the first, -23.68% for the second.

First: CC(C)N1CCC(N(Cc2ccc(-c3ccc(C(F)(F)F)cc3)cc2)C(=O)Cn2c(SCc3cccc(F)c3F)nc(=O)c3ccccc32)CC1 [TCMDC-141312]
Second: CC(C)N1CCC(N(Cc2ccc(-c3ccc(C(F)(F)F)cc3)cc2)C(=O)Cn2c(SCc3cccc(F)c3F)cc(=O)c3ccccc32)CC1 [TCMDC-141157]
The “% Inhibition” value of the first is higher: 121.2% for the first, 117.9% for the second.

Compared with `CC(C)N1CCC(N(Cc2ccc(-c3ccc(C(F)(F)F)cc3)cc2)C(=O)Cn2c(CCc3cccc(F)c3F)cc(=O)c3ccccc32)CC1` [TCMDC-141141], `CC(C)N1CCC(N(Cc2ccc(-c3ccc(Cl)cc3)cc2)C(=O)Cn2c(CCc3cccc(F)c3F)cc(=O)c3ccccc32)CC1` [TCMDC-141363] is lower in “% Inhibition” value: 111.4% for the first, 102.7% for the second.

First: CC(C)N1CCC(N(Cc2ccc(-c3ccc(Cl)cc3)cc2)C(=O)Cn2c(CCc3cccc(F)c3F)nc(=O)c3ccccc32)CC1 [TCMDC-141368]
Second: CN1CCC(N(Cc2ccc(-c3ccc(C(F)(F)F)cc3)cc2)C(=O)Cn2cc(Cc3cnn(C)c3)c(=O)nc2SCc2cccc(F)c2F)CC1 [TCMDC-141337]
The “% Inhibition” value of the first is higher: 117.4% for the first, 106.7% for the second.

Compared with `N#Cc1c(N)nc(SCC(=O)Nc2cc(C(F)(F)F)ccc2Cl)c(C#N)c1-c1cccs1` [TCMDC-123750], `Cc1cc(NC(=O)NCCN2CCC(NS(=O)(=O)c3ccc(C(F)(F)F)cc3)C2)c2ccccc2n1` (stereo not shown) [TCMDC-136140] is higher in “% Inhibition” value: -5.622% for the first, 44.51% for the second.

First: COc1ccc(NC(=O)c2ccc(Br)c(C)c2)cc1N1CCN(Cc2ccccc2)CC1 [TCMDC-139031]
Second: NCc1cccc(-c2cccc(CN(C(=O)Nc3ccccc3)C3CCN(Cc4ccccc4)CC3)c2)c1 [TCMDC-140583]
The “% Inhibition” value of the first is lower: -19.8% for the first, 102.4% for the second.

Compared with `CSc1cccc(NC(=O)c2cc3ccccc3oc2=O)c1` [TCMDC-123616], `CCn1c(SCc2ccccc2)nc2c1c(=O)[nH]c(=O)n2C` [TCMDC-125734] is lower in “% Inhibition” value: 19.07% for the first, -6.834% for the second.

Going from `O=C(NCC(c1ccc(C(F)(F)F)cc1)N1CCCC1)c1cc(-c2ccncc2)c(-c2cccc(O)c2)o1` (stereo not shown) [TCMDC-135665] to `O=C(Nc1ccc(Cl)c(C(F)(F)F)c1)c1ccc(C(=O)Nc2ccc(Cl)c(C(F)(F)F)c2)cc1` [TCMDC-125581], the “% Inhibition” value falls from 33.87% to -42.79%.

Going from `CC(C)CNC(=S)N1CCCN(c2nc3ccc(Cl)cc3s2)CC1` [TCMDC-139465] to `O=C(/C=C/c1ccc(Cl)c(Cl)c1)NCCCCCN1CCC(NC(=O)c2cccc(Cl)c2)CC1` [TCMDC-135868], the “% Inhibition” value rises from 24.85% to 49.83%.

Compared with `Cc1noc(C)c1CN1Cc2ccccc2OC2(CCN(Cc3c[nH]c4cnccc34)CC2)C1` [TCMDC-133381], `NCc1ccc(-c2ccccc2CN(C(=O)Nc2ccccc2)C2CCN(Cc3ccccc3)CC2)cc1` [TCMDC-140577] is higher in “% Inhibition” value: 19.56% for the first, 94.87% for the second.

Compared with `CC1CN=C(c2ccc(NC(=O)Nc3ccc(C4=NCC(C)N4)cc3)cc2)N1` (stereo not shown) [TCMDC-137210], `O=C(Nc1ccccc1)N(Cc1cccc(-c2cccc(CNCCc3ccccc3)c2)c1)C1CCN(Cc2ccccc2)CC1` [TCMDC-140587] is higher in “% Inhibition” value: -10.63% for the first, 90.55% for the second.

Going from `N#Cc1ccc(C(=O)NC2CCN(CCCCCNC(=O)/C=C/c3ccc(Cl)c(Cl)c3)CC2)cc1` [TCMDC-135837] to `O=C(/C=C/c1ccc(Cl)c(Cl)c1)NCCCCCN1CCC(NC(=O)c2ccc(F)cc2)CC1` [TCMDC-135840], the “% Inhibition” value falls from 78.66% to 0.6546%.

Compared with `N#Cc1cccc(C(=O)NC2CCN(CCCCCNC(=O)/C=C/c3ccc(Cl)c(Cl)c3)CC2)c1` [TCMDC-135841], `N#Cc1cccc(NC(=O)NC2CCN(CCCCCNC(=O)/C=C/c3ccc(Cl)c(Cl)c3)CC2)c1` [TCMDC-135706] is lower in “% Inhibition” value: 88.37% for the first, -58.78% for the second.

Compared with `CC1(C)N=C(N)N=C(N)N1OCCCCON1C(N)=NC(N)=NC1(C)C` [TCMDC-131630], `O=C(Nc1ccccc1)N(Cc1ccccc1-c1cccc(CNCc2ccc3c(c2)OCO3)c1)C1CCN(Cc2ccccc2)CC1` [TCMDC-140582] is higher in “% Inhibition” value: 2.586% for the first, 47.74% for the second.

In the case of `O=C(Nc1ccccc1)N(Cc1ccccc1-c1cccc(CNCCc2ccccc2)c1)C1CCN(Cc2ccccc2)CC1` [TCMDC-140580], the “% Inhibition” value is reported as 102.3%.
